Sampled rows, rich in hits. Any-hit rate of the full collection: about 19%.
IL1B secr inh: blocks inflammasome-driven IL-1 beta release; THP-1 LPS/ATP IL-1B secretion, AlphaLISA, 16 h; hits give low values; activity change, % at 57.5 µM; actives 4.7% (n = 360,000); AID 743279; in the data active means activity change below about -50%; inconclusive means mostly about -30% to -49%
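THP-1 cells pretreated 1 hr with compounds (up to 57.5 uM final), then stimulated with LPS (250 ng/mL final) plus ATP (1.25 mM final); secreted IL-1B measured by AlphaLISA after 16 hr, decreased signal indicating inhibition.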
HT1080 IDH1KD tx: toxicity to HT-1080 IDH1 knockdown cells (counter line). Potency, µM (top dose mostly 46.1 µM), for inactives: at the top dose activity, negative = toxicity, hits mostly cytotoxic. actives 2% (n = 360,000). HT-1080 IDH1 knockdown viability, ATP luminescence, 48 h. AID 686971;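 further: potency means the concentration at half of the fitted maximal effect; 0% = DMSO wells and -100% = cell-free medium wells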
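Luminescent ATP read-out (CellTiter-Glo, 10 min at room temperature) after 48 h compound exposure at 37 °C gave viability of IDH1-knockdown HT-1080 cells. Activity was normalised to DMSO and cell-free wells, then fitted as concentration-response curves.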
DT40 TDP1 CPT: DT40-hTDP1 cell growth loss with CPT | chicken DT40 Tdp1-/-;hTDP1 cells + 20 nM CPT, ATP luminescence, 48 h | Potency, µM (doses to about 46.2 µM), inactives show at the top dose activity change, negative = growth inhibition, most hits filed as inhibitors | actives 12% (n = 420,000) | AID 686979; further: potency means the concentration at half of the fitted maximal effect; nearly all actives have a fitted effect of over 55% in size
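Cell growth measured by CellTiter-Glo luminescence after a minimum 48 h, 37 C compound exposure with 20 nM CPT in Tdp1-knockout DT40 cells stably expressing hTDP1, seeded 400/well; qHTS titration format.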
HT1080NT lethal: kills 2HG-producing HT-1080-NT fibrosarcoma cells. Potency, µM (series often up to 46.1 µM), for the others: top-dose activity, negative = less viability, most hits filed as cytotoxic. actives 1.6% (n = 360,000). HT-1080-NT fibrosarcoma viability, CellTiter-Glo ATP luminescence, 48 h;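 further: NT is the 2HG producing partner of a matched IDH1 knockdown line; potency means the concentration at half of the fitted maximal effect; 0% = DMSO-treated cells and -100% = media-only wells without cells; nearly all actives have a fitted effect of over 55% in size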
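Toxicity toward the 2HG-producing NT line was scored as %Activity, normalised to DMSO and no-cell wells, from CellTiter-Glo luminescence after 48 hours' treatment.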
TDP1 cell noCPT: qHTS for Inhibitors of human tyrosyl-DNA phosphodiesterase 1 (TDP1): qHTS in cells in absence of CPT; DT40 Tdp1-/- hTDP1 cells, no CPT, ATP luminescence, 48 h; Potency, µM (titrated, usually from 46.2 µM), for the others: top-dose activity change, negative = growth inhibition, actives largely listed as inhibitors; actives 15% (n = 420,000); further: potency means the concentration at half of the fitted maximal effect; nearly all actives have a fitted effect of over 55% in size
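A cellular qHTS used chicken DT40 cells lacking endogenous Tdp1 but carrying stably transfected human TDP1. Compounds were applied without camptothecin, and cell growth kinetics were judged by ATP-dependent luminescence after ≥48 hr.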
Starred values were filed as active, the others as inactive; ? = inconclusive; nt = no result shown; ! = not active in a repeat; [ ] = remark or other dose. Unless noted, the call rests on the fitted dose curve; in most records, active means well fitted curve in the direction sought with a large enough effect; inconclusive means small, poorly fitted or top-dose-only effect, or another doubt; inactive means no such curve, though single readings can be large; an effect the other way counts as inactive or inconclusive. Unless noted, on the % scale 0 is the no-effect control and ±100 the full control effect.

SMILES | IL1B secr inh | HT1080 IDH1KD tx | DT40 TDP1 CPT | HT1080NT lethal | TDP1 cell noCPT
CN(C)CC(O)c1ccc(C=Cc2ccc(Cl)cc2)cc1 (configuration not stated) | -92.0* | 5.8µM* | 7.31µM* | -4.9% | 7.31µM*
CC1=C(c2ccc(C)c(C)c2)S(=O)(=O)N=C1N1CCN(c2cccc(C)c2)C(C)C1 (configuration not stated) | nt | nt | 18.4µM* | nt | 10.3µM*
Cc1ccc(C(=O)O)cc1-c1ccc(C=C2C(=O)c3ccccc3C2=O)o1 | 10.5 | -13.1% | 9.5% | 2.7% | -1.8%
Cc1ccc(-c2csc3ncnc(-n4cnc5ccccc54)c23)cc1 | ? | 20.6µM* | ? | 16.4µM* | 18.4µM*
COc1ccc(C(CNS(=O)(=O)c2ccccc2)N2CCN(C)CC2)cc1 (configuration not stated) | 1.8 | 4.4% | 5.5% | 5.5% | 10.1%
O=C(CSc1nnc(-c2cccc(Br)c2)o1)N1CCOCC1 | 0.0 | 11.2% | ? | 7.2% | -24.0%
CCC(C)NC(=O)c1cc(-c2cccs2)nc2ccccc12 (configuration not stated) | 17.4 | -1.1% | 26.8% | 2.2% | ?
O=C(Nc1ccc(F)cc1)c1nc(SCc2ccccc2F)ncc1Cl | nt | nt | 0.0% | nt | -10.8%
O=c1c2ccccc2nc2c3ccccc3c(NCc3ccccn3)nn12 | ? | -5.4% | ? | 8.1% | 14.6µM*
Cc1ccsc1C(=O)OCC(=O)NC1CCCCC1 | 18.0 | 16.3% | -6.0% | 11.0% | -5.0%
COc1ccccc1N1C(=O)c2cccc3c(N(C)CCO)ccc(c23)C1=O | 10.8 | -5.9% | 8.2µM* | -8.2% | ?
COc1ccc(O)c(/C=N/NC(=S)Nc2cccnc2)c1 | 144.1 | -21.8% | ? | -29.3% | 18.4µM*
CCc1ccc(-n2nc3ccc(NC(=O)c4ccc5c(c4)OCO5)cc3n2)cc1 | 7.5 | ? | 20.6µM* | -24.2% | ?
O=C(COC(=O)c1cnccn1)c1ccc(-c2ccccc2)cc1 | 10.0 | -0.7% | 7.6% | 2.8% | -2.8%
Cc1ccc(S(=O)(=O)N/N=C/c2ccc(OCC(=O)N3CCOCC3)cc2)cc1 | 10.8 | 15.8% | 8.3% | -6.6% | 13.2%
C[C@@H]1ON(C)[C@H]2C[C@H]3c4cc(-c5cccc(F)c5)ccc4CCN3C(=O)[C@@H]12 | -4.6 | 1.6% | ? | 6.2% | ?
CN(Cc1ccccc1)C(=O)c1ccc(Nc2nc(C(N)Cc3ccc(C(F)(F)F)cc3)cs2)nc1 (configuration not stated) | -105.3* | nt | 11.6µM* | nt | 11.6µM*
COc1ccc(OCc2ccc(-c3nc(C#N)c(NCc4ccc(F)cc4)o3)o2)cc1 | nt | nt | ? | nt | 23.1µM*
COc1ccc(NC(=O)CNc2cc(S(=O)(=O)N3CCOCC3)ccc2NCC2CCCO2)cc1 (configuration not stated) | -3.0 | -1.0% | ? | 9.3% | ?
c1ccc(-c2cn(-c3ccccc3)c3ncnc(N4CCCCC4)c23)cc1 | -57.3* | ? | 9.2µM* | ? | 18.4µM*
CCOc1ccc(NC(=O)CSc2nc3ccccc3nc2N2CCCC2)cc1 | -12.1 | -0.8% | ? | 4.9% | 16.4µM*
COc1ccccc1-c1cc(C(=O)N2CCN(c3ccccc3OC)CC2)no1 | -1.7 | ? | 18.4µM* | ? | ?
COc1ccc(-c2ccccc2[C@H]2[C@@H]3C=CC[C@@H](C)[C@@H]3C(=O)N2Cc2ccccc2)cc1 | -10.2 | ? | 13µM* | ? | 10.3µM*
COc1ccc(NC(=O)Nc2ccc(F)c(Cl)c2)cc1 | -0.5 | -7.0% | ? | 0.6% | 16.4µM*
COc1c(OC)c(O)c2c(=O)c(O)c(-c3ccccc3)oc2c1OC | ? | -24.1% | -18.6% | ? | -28.7%
SMILES | IL1B secr inh | HT1080 IDH1KD tx | DT40 TDP1 CPT | HT1080NT lethal | TDP1 cell noCPT
CCc1ccc(CN(C)C(=O)CCc2nc3ccccc3n(-c3ccc(OC)cc3)c2=O)cc1 | -56.4* | 14.6µM* | 16.4µM* | -12.5% | 20.6µM*
Cc1ncc(N=Nc2ccccc2Cl)c(-c2ccccc2)n1 | ? | 16.5% | ? | 8.1% | ?
O=C1c2cccc3c(N4CCCCC4)ccc(c23)C(=O)N1c1ccccn1 | -13.6 | 1.7% | -10.5% | -3.0% | -15.5%
CCOc1ccc(NC(=O)COC(=O)CCC(=O)c2cccs2)cc1 | -14.8 | -1.6% | 1.9% | -3.9% | 23.1%
COc1ccc(OC)c(S(=O)(=O)n2nc(-c3ccccc3)cc2N)c1 | 10.4 | -20.4% | -29.7% | -19.3% | -24.6%
O=C(O)CNC(=O)c1ccccc1Br | 23.0 | 29.5% | 11.7% | -2.0% | 17.9%
COc1cccc(CNC(=O)Cc2ccc(-c3ccccc3)cc2)c1 | 21.9 | 18.4µM* | ? | ? | 20.6µM*
CCOc1cc(C(=O)N2CCc3c([nH]c4ccccc34)C2c2ccccc2)cc(OCC)c1OCC (configuration not stated) | nt | nt | 6.51µM* | nt | 5.8µM*
COc1ccccc1-c1cnc2c(c1)C(=O)N([C@@H](C)CO)C[C@H](C)[C@H](CN(C)C)O2 | -4.1 | -7.9% | -8.3% | -0.5% | 0.5%
COc1ccc(-c2cc(=O)oc3c(C)c(OCC(=O)NCCCn4ccnc4)ccc23)cc1 | -26.6 | 4.4% | ? | 5.1% | ?
COc1ccccc1Cc1c(-c2ccccc2)nc2ccc(Br)cn12 | 24.6 | ? | 14.6µM* | ? | 13µM*
CC(C)CC(NC(=O)OCc1ccccc1)C(=O)NC(Cc1ccccc1)C(=O)CCl (configuration not stated) | -99.7* | ? | 4.61µM* | ? | 2.91µM*
O=c1c2ccccc2nc2c3ccccc3c(NCCO)nn12 | 0.2 | 12.8% | 13µM* | 29.0% | ?
COC(=O)/C=C/c1c(C)nc(NCc2ccccc2)nc1Cl | -10.9 | -6.6% | ? | 4.9% | ?
CCOC(=O)C(=CNc1cccnc1Oc1ccc(C)c2c1CCC2)C(=O)OCC | -14.7 | 8.4% | 14.6µM* | 12.8% | 20.6µM*
O=C(CSc1nc2ccccc2[nH]1)Nc1ccc(N2CCOCC2)cc1 | -12.5 | 1.3% | 11.6µM* | 9.3% | 11.6µM*
COc1ccc(CN(C)C(=O)c2ccc(OCC(=O)N3CCOCC3)c(OC)c2)cc1 | 14.6 | 11.1% | -17.5% | 3.7% | -5.6%
CC(=O)Nc1sc2c(c1C(c1cccc(Cl)c1)N1CCN(CCO)CC1)CCCC2 (configuration not stated) | -16.0 | -3.9% | 16.4µM* | -9.1% | 25.9µM*
CCOc1ccc(S(=O)(=O)N2CCC(c3ccncc3)CC2)cc1 | nt | nt | 11.6µM* | nt | ?
COC(=O)C1OC2(OC1C(=O)OC)c1ccccc1-c1ccccc12 (configuration not stated) | 0.0 | 6.2% | 15.5% | 0.0% | -19.2%
Cc1[nH]c2ccccc2c1C(=O)CN1CCCCC1CCO (configuration not stated) | 10.8 | -3.2% | ? | -7.2% | 16.4µM*

High-throughput results: PubChem BioAssay, National Center for Advancing Translational Sciences (NCATS)
